Methyltransferases = Primary Screen for Target Class Profiling of Small Molecule Inhibitors of Methyltransferases; calls only at 40 µM; hit rate 3.9% among 25,000; purified enzyme, MTase-Glo SAH luminescence; hits give low values; call rule not given here
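Each enzyme was reacted with SAM and its substrate, with compounds tested once at 40 uM; SAH formed was read by MTase-Glo luminescence.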
* marks the source's active call; other numbers are inactive results; i = inactive; + = active, no number; ! = a repeat was not active. Only a selection was taken, and hits are over-represented in it overall. % is scaled to controls: 0 for no effect and ±100 for the full control effect.

SMILES	Methyltransferases
COc1ccc(O[C@@H]2O[C@H](CO)[C@@H](O)[C@H](O)[C@H]2O)cc1OC	i
CC(=O)Nc1c2n(c3ccccc13)CC(C)(C(=O)NC1CCCCCC1)N(C1CCC(C)CC1)C2=O (stereo not drawn)	i
O=C(CCc1ccccc1)c1c(O)c([C@@H]2O[C@H](CO)[C@@H](O)[C@H](O)[C@H]2O)c(O)c([C@@H]2O[C@H](CO)[C@@H](O)[C@H](O)[C@H]2O)c1O	+
CC1(C(=O)NC2CCCCCC2)Cn2c(ccc2-c2ccco2)C(=O)N1Cc1ccc(F)cc1 (stereo not drawn)	i
Cc1cccc(-c2nnn3c2nc(NCc2ccc(F)cc2)c2ccccc23)c1	i
CC(=O)OC/C(=C/C(=O)O)CC[C@@H]1C(C=O)=CC[C@@H]2C(C)(C)CCC[C@@]12C	+
C[C@]12CC[C@@H]3c4ccc(O)c(O)c4CC[C@H]3[C@@H]1CCC2=O	+
CCCn1c(=O)c2ccc(C(=O)NC(C)CC)cc2n2c(SCC(=O)Nc3ccc(C)cc3C)nnc12 (stereo not drawn)	i
CNC(=O)c1ccc2c(C(=Nc3cccc(CN(C)C)c3)c3ccccc3)c(O)[nH]c2c1	+
CCCN1C(=O)c2cc(C(=O)NCCCOCC)nn2CC1(C)C(=O)NC1CCCC1 (stereo not drawn)	i
COc1ccc(OC)c(NS(=O)(=O)c2ccc3c(c2)NC(=O)C(C)C(=O)N3)c1 (stereo not drawn)	i
CCOc1ccccc1NC(=O)N1CCn2c(C)ccc2C1C(C)C (stereo not drawn)	i
O=c1c2ccccc2n2c(-c3cccc(Cl)c3)nnc2n1Cc1ccc(F)cc1	i
C=C1C(=O)O[C@@H]2/C=C(\CO)CC/C=C(/C=O)C[C@H](O)[C@@H]12	+
CCN(CCCNC(=O)CCc1nnc2n(Cc3ccccc3)c(=O)c3ccccc3n12)c1ccccc1	i
COC(=O)NCCNC(=O)c1cccc(-c2ccc(SC)cc2)c1	i
O=C(c1ccco1)N1CCCCC1c1nc(C2CC2)n[nH]1 (stereo not drawn)	i
CCCn1c(=O)c2cc(F)ccc2n2c(SCC(=O)Nc3ccc(F)cc3)nnc12	i
CCCCNc1ncc2c(-c3ccc(CN4CCN(C)CC4)cc3)cn(C3CCC(O)CC3)c2n1 (stereo not drawn)	i
CC1(C(=O)NC2CCCCCCC2)Cn2c(cc3occc32)C(=O)N1C1CCCCC1 (stereo not drawn)	i
COc1cccc(NS(=O)(=O)c2cc3c(cc2Cl)n(C)c(=O)n3C)c1	i
C=CCn1c(=O)c2ccc(C(=O)NC(C)CC)cc2n2c(=O)n(CC(N)=O)nc12 (stereo not drawn)	i
COc1ccc(CNC(=O)c2ccc3c(=O)n(-c4ccc(F)cc4)c4nnc(C)n4c3c2)cc1	i
CCc1ccc(CN2C(=O)c3cc4ccccc4n3CC2(C)C(=O)NCCC(C)C)cc1 (stereo not drawn)	i
C=Cc1ccc(Cn2nc3n(C(C)C)c(=O)c4ccc(C(=O)NC5CCCC5)cc4n3c2=O)cc1	i
SMILES	Methyltransferases
COc1cccc(S(=O)(=O)N2CCC(n3c(C)cnc3C3CCOCC3)CC2)c1	i
COC(=O)C1=COC(O[C@@H]2O[C@H](CO[C@@H]3O[C@H](COC(=O)/C=C\c4ccc(O)cc4)[C@@H](O)[C@H](O)[C@H]3O)[C@@H](O)[C@H](O)[C@H]2O)C2C(CO)=CCC12 (stereo partly drawn)	i
CCc1ccc(CN2C(=O)c3cc(-c4ccccc4)nn3CC2(C)C(=O)NCc2ccccc2)cc1 (stereo not drawn)	i
CN1CCc2cccc3c2C1Cc1ccc(O)c(O)c1-3 (stereo not drawn)	+
COc1ccccc1N1CCN(C(=O)Cn2c(=O)n3nc(C)nc3c3ccccc32)CC1	i
C=C1C(=O)O[C@@H]2C[C@H](C)[C@@]3(O)C=C(C(C)=O)[C@]4(CC3C[C@H]12)C(=O)O[C@H]1C[C@@H](C)C(CCC(C)=O)=CC[C@H]14 (stereo partly drawn)	i
CCCn1c(=O)c2ccc(C(=O)NC3CCCC3)cc2n2c(=O)n(CC(=O)NC(C)CC)nc12 (stereo not drawn)	i
CCCn1c(=O)c2ccc(C(=O)NC(C)C)cc2n2c(=O)n(CC(=O)c3ccc(Cl)cc3)nc12	i
CCOc1ccc(C(=O)CSc2nnc3n(C)c(=O)c4ccc(C(=O)NC5CCCC5)cc4n23)cc1	i
COC(=O)c1cc2n(n1)CC(C)(C(=O)NC1CCCCC1)N(c1ccc(C)cc1)C2=O (stereo not drawn)	i
O=c1cc(N2CCOCC2)oc2c(NCC3CCOCC3)nccc12	i
COc1ccc(/C=C\C(=O)O)c(O[C@@H]2O[C@H](CO)[C@@H](O)[C@H](O)[C@H]2O)c1	i
CC(C)CCNC(=O)C1(C)Cn2nc(C(=O)NCCC3=CCCCC3)cc2C(=O)N1C (stereo not drawn)	i
NC1(C(=O)O)CCCCC1	i
CCCSCCCN1C(=O)c2cc3sc(CC)cc3n2CC1(C)C(=O)NC1CCCCCC1 (stereo not drawn)	i
CN(Cc1ccccc1)C(=O)[C@H]1C[C@@H](O)[C@H](O)[C@@H]2N=C(Nc3ccc(-n4cccn4)cc3)S[C@@H]21	i
CC1CCCCC1NC(=O)C1(C)Cn2c(cc3sccc32)C(=O)N1Cc1ccccc1F (stereo not drawn)	i
Cc1nn(-c2ccccc2)c(C)c1/C=N/N1CCN(Cc2ccccc2)CC1	i
CCOc1ccc(N2C(=O)CSc3c(c4ccccc4n3C)C2C(=O)NCCC(C)C)cc1 (stereo not drawn)	i
CC12CC(O)C(O)C=C1c1cc(O)cc(O)c1C(=O)O2 (stereo not drawn)	i
c1ccc(CCNc2nc3c(-c4ccccc4)nnn3c3ccccc23)cc1	i
Cc1ccc(Cn2c(=O)c3ccc(C(=O)NC(C)C)cc3n3c(=O)n(Cc4ccccc4)nc23)cc1	i
CC1CCN(C(=O)Cn2c(=O)oc3cc(S(=O)(=O)N4CCCCC4C)ccc32)CC1 (stereo not drawn)	i
O=S(=O)(O)c1ccc(Nc2ncnc3c2ncn3[C@@H]2O[C@H](CO)[C@@H](O)[C@H]2O)cc1	i
COc1cccc(NC(=O)c2cc3n(n2)CC(C)(C(=O)NC2CCCCC2)N(C)C3=O)c1 (stereo not drawn)	i
SMILES	Methyltransferases
CCCn1c(=O)c2cc(Cl)ccc2n2c(=O)n(CC(=O)Nc3ccc4c(c3)OCO4)nc12	i
COc1ccc(NC(=O)Cn2nc3n(Cc4ccc(C)cc4)c(=O)c4ccccc4n3c2=O)cc1OC	i
CN(C)CC[C@H](CSc1ccccc1)Nc1ccc(S(=O)(=O)NC(=O)c2ccc(N3CCN(Cc4ccccc4-c4ccc(Cl)cc4)CC3)cc2)cc1[N+](=O)[O-]	+
COc1cccc(CN2C(=O)c3cc4oc(C)cc4n3CC2(C)C(=O)NC2CCCCC2)c1 (stereo not drawn)	i
CCC(C)C(=O)OC1CC(O)C23C4OCC5(C(O)CC2C1(C)C(O)O4)C3C(=O)C(O)C1(C)C(O)(c2ccoc2)CC2OC251 (stereo not drawn)	+
Cc1ccc(NC(=O)Cn2c(=O)oc3cc(S(=O)(=O)N4CCCC4)ccc32)c(Cl)c1	i
CCc1ccc(CNC(=O)c2ccc3c(=O)nc4c(-c5cccc(F)c5)n[nH]n4c3c2)cc1	i
CC(C)(O)C1CC=C(C(=O)OC[C@H]2O[C@@H](Oc3cc(C(=O)O)cc(O)c3O)[C@H](O)[C@@H](O)[C@@H]2O)CC1 (stereo partly drawn)	+
COc1c(CCC(=O)O)cccc1O[C@@H]1O[C@H](CO)[C@@H](O)[C@H](O)[C@H]1O	+
Cc1cc(C)cc(-c2cnc3cc(Cl)c(-c4cccc(O)c4)cc3c2OCCCN)c1	+

Assay outcomes (PubChem BioAssay)
